PubChem BioAssay (Tox21)
Several values for one entry are separate records, joined by “and”; a condition that tells them apart may be missing. Equal entries are not always repeated. Records with an inconclusive call do not appear. A call without a number means that no potency is given here. More than one record can exist for a structure, and the calls need not agree. Activity calls are given as the source filed them. Unless noted, the call rests on the fitted dose curve; in most records, active means well fitted curve in the direction sought with a large enough effect in the repeat runs; inconclusive means weak or mixed curves; inactive means no such curve, though single readings can be large; an effect the other way counts as inactive or inconclusive.

Columns and labels:
[1] = qHTS assay to identify small molecule agonists of the estrogen receptor alpha (ER-alpha) signaling pathway in the presence of an antagonist - cell viability counter screen (AID 1259386);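 further: cells exposed to compounds for 22 h at 37 °C before the viability read; nearly all actives have a fitted effect of over 30% in size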; further: potency means the concentration at half of the fitted maximal effect
Procedure, shortened: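 Steps: 5-day stripped-FBS culture; seed and incubate 24hr; add ICI-182,780 (10.0nM final); pin 15-point compound titration; incubate 22hr at 37C; add CellTiter-Fluor at 21hr; read fluorescence.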

[2] = target: Progesterone receptor (Homo sapiens) (UniProt P06401); experiment: qHTS assay to identify small molecule agonists of the progesterone receptor (PR) signaling pathway (AID 1346784; calls by dose curve; further: nearly all actives have a fitted effect of over 30% in size)
Procedure, shortened: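 Reporter assay, GripTite PR-UAS-bla HEK 293T cells: 16 hr exposure to DMSO-dissolved compounds at 37C, 5% CO2, in steroid-depleted (2% charcoal-stripped FBS) medium; beta-lactamase measured by FRET fluorescence.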

[3] = target: Progesterone receptor (Homo sapiens) (UniProt P06401); experiment: qHTS assay to identify small molecule antagonists of the progesterone receptor (PR) signaling pathway (AID 1346795; active means well fitted inhibition curve with a large enough effect in the signal ratio in the repeat runs, not every such curve was filed as active; the % refers to the signal ratio; further: potency means the concentration at half of the fitted maximal effect)
Procedure, shortened: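 Stimulus R5020 at 1 nM final; cells HEK293T PR-UAS-bla; medium with 2% charcoal-stripped FBS; compound exposure 16 hr at 37C, 5% CO2; detection by FRET beta-lactamase substrate, 2 hr, room temperature.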

[4] = qHTS assay to identify small molecule antagonists of the progesterone receptor (PR) signaling pathway - cell viability counter screen (AID 1346798); further: nearly all actives have a fitted effect of over 50% in size; further: potency means the concentration at half of the fitted maximal effect
Procedure, shortened: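 In the same plates used for the beta-lactamase readout, cell viability of compound- and R5020-treated PR-UAS-bla HEK293T cells (16 hr, 37C) was assessed by CellTiter-Glo luminescence.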

[5] = qHTS assay to identify small molecule agonists of the progesterone receptor (PR) signaling pathway - cell viability counter screen (AID 1346799; calls by dose curve; further: nearly all actives have a fitted effect of over 45% in size; further: potency means the concentration at half of the fitted maximal effect)
Procedure, shortened: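 Multiplexed viability read: CellTiter-Glo luminescence, 30 min RT, following LiveBLAzer FRET measurement on PR-UAS-bla HEK293T cells exposed to compounds 16 hr.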

[6] = qHTS assay to identify small molecule antagonists of the TGF-beta/Smad signaling pathway - cell viability counter screen (AID 1346824); further: nearly all actives have a fitted effect of over 50% in size; further: potency means the concentration at half of the fitted maximal effect
Procedure, shortened: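 SBE-bla HEK 293T cells, incubated overnight, then compound plus 0.25 ng/mL TGF-beta1 (stock added) for 5 hr at 37 C. Viability was read in the same wells by CellTiter-Glo luminescence after 30 min at room temperature.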

[7] = qHTS assay to identify small molecule agonists of the TGF-beta/Smad signaling pathway - cell viability counter screen (AID 1346829); further: nearly all actives have a fitted effect of over 45% in size; further: potency means the concentration at half of the fitted maximal effect
Procedure, shortened: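 Cytotoxicity counter screen: CellTiter-Glo luminescence (30 min, room temperature) measured in the SBE-bla HEK 293T reporter wells after 5 hr compound treatment at 37 C and the 2 hr substrate step.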

[8] = qHTS assay to identify small molecule agonists of the TGF-beta/Smad signaling pathway (AID 1346859; active means well fitted activation curve with a large enough effect in the signal ratio in the repeat runs, not every such curve was filed as active; the % refers to the signal ratio; further: series mostly up to about 77 µM)
Procedure, shortened: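 Screening used HEK 293T SBE-bla cells at 4,000/well. Test agents: 5 hr, 37 C. Detection: FRET substrate, 2 hr RT, then excitation 405 nm with emissions at 460 and 530 nm.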

[9] = target: Thyrotropin-releasing hormone receptor (Homo sapiens) (UniProt P34981); experiment: qHTS assay to identify small molecule agonists of the thyrotropin-releasing hormone receptor (TRHR) signaling pathway (AID 1346891; calls by dose curve; further: potency means the concentration at half of the fitted maximal effect; on activation: series mostly up to about 58 µM)
Procedure, shortened: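 Readout was intracellular calcium fluorescence in TRHR-Hek293 cells. Cells were incubated 18 h, dye-loaded 2 h at 37 °C, and treated with compound in agonist mode.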

[10] = Caspase-3/7 induction in HepG2 cells by small molecules, qHTS assay (AID 1346978); further: nearly all actives have a fitted effect of over 15% in size; further: potency means the concentration at half of the fitted maximal effect
Procedure, shortened: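 Wild-type HepG2 cells, 2,000/well, settled 5 hr at 37 C and 5% CO2, then compound-treated for 17 hr; caspase-3/7 activity read by luminescent Caspase-Glo 3/7 after 30 min at room temperature.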

[11] = Caspase-3/7 induction in CHO-K1 cells by small molecules, qHTS assay (AID 1346980); further: nearly all actives have a fitted effect of over 15% in size; further: potency means the concentration at half of the fitted maximal effect
Procedure, shortened: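 Wild-type CHO-K1 cells exposed to compounds for 17hr at 37 C, 5% CO2. Caspase-3/7 activity then measured by Caspase-Glo 3/7 luminescence after 30min at room temperature.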

[12] = Caspase-3/7 induction in HepG2 cells by small molecules, qHTS cell viability counter screen (AID 1346981); further: nearly all actives have a fitted effect of over 30% in size; further: potency means the concentration at half of the fitted maximal effect
Procedure, shortened: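 The parent HepG2 line is plated at 2,000 cells per well and rested 5 hr before compound pinning from DMSO stocks. Following a 16-hr treatment at 37 C, a fluorogenic live-cell substrate (CellTiter-Fluor) reports viability after 1 hr.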

[13] = target: Nuclear receptor subfamily 1 group I member 2 (Homo sapiens) (UniProt O75469); experiment: Human pregnane X receptor (PXR) small molecule agonists, qHTS assay (AID 1346982); further: nearly all actives have a fitted effect of over 35% in size; further: potency means the concentration at half of the fitted maximal effect
Procedure, shortened: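 After plating in 5% charcoal-stripped FBS and a 5 hr rest, PXR-Luc HepG2 cells received compounds in DMSO. Following 24 hr at 37 C, ONE-Glo was added and light output read.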

[14] = target: Acetylcholinesterase (Homo sapiens) (UniProt P22303); experiment: Acetylcholinesterase (AChE) small molecule antagonists: colormetric cell-based qHTS assay (AID 1347395; calls by dose curve; further: nearly all actives have a fitted effect of over 30% in size; further: potency means the concentration at half of the fitted maximal effect)
Procedure, shortened: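 After overnight attachment at 37 C, SH-SY5Y cells get 30 min compound exposure; detection cocktail (acetylthiocholine, DTNB) then incubates 90 min at 37 C, and absorbance reflects AChE-generated thiocholine.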

[15] = Caspase-3/7 induction in CHO-K1 cells by small molecules, qHTS cell viability counter screen (AID 1346979); further: nearly all actives have a fitted effect of over 35% in size; further: potency means the concentration at half of the fitted maximal effect
Procedure, shortened: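 Following a 5hr settling period, CHO-K1 cells at 1,500 per well received DMSO-dissolved compounds. Cell viability was quantified 16hr later by CellTiter-Fluor fluorescence, measured after 1hr with reagent at 37C.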

[16] = target: Thyrotropin-releasing hormone receptor (Homo sapiens) (UniProt P34981); experiment: qHTS assay to identify small molecule antagonists of the thyrotropin-releasing hormone receptor (TRHR) signaling pathway (AID 1346877; active means well fitted inhibition curve with a large enough effect in the repeat runs, not every such curve was filed as active; further: potency means the concentration at half of the fitted maximal effect)
Procedure, shortened: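 Human TRHR in HEK293 cells; inhibition of the intracellular calcium rise triggered by 1 nM TRH was followed by fluorescence over 3 min. Compounds were run at 15 concentrations, three replicates each.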

[17] = Human pregnane X receptor (PXR) small molecule agonists, qHTS cell viability counter screen (AID 1346977); further: nearly all actives have a fitted effect of over 50% in size; further: potency means the concentration at half of the fitted maximal effect
Procedure, shortened: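 In each well, the PXR reporter HepG2 line was checked for viability: CellTiter-Fluor reagent added 23hr post-dosing, fluorescence read after 1hr incubation at 37C.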

[18] = target: Nuclear receptor subfamily 1 group I member 2 (Homo sapiens) (UniProt O75469); experiment: CYP3A4 induction through human pregnane X receptor (PXR) by small molecules, qHTS assay (AID 1346984); further: nearly all actives have a fitted effect of over 40% in size
Procedure, shortened: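 Human PXR activation is tracked via CYP3A4 promoter-luciferase in DPX-2 (HepG2) cells. Compounds treat cells for 24hr at 37C, and luminescence is read after One-Glo.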

[19] = target: Nuclear receptor subfamily 1 group I member 2 (Homo sapiens) (UniProt O75469); experiment: Human pregnane X receptor (PXR) activation by small molecules, qHTS assay (AID 1346985); further: nearly all actives have a fitted effect of over 40% in size
Procedure, shortened: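 DPX-2 cells (HepG2 co-transfected with a PXR response element and a CYP3A4-promoter luciferase construct) were seeded at 2,000 per well, rested 5 hr at 37C, then exposed to DMSO-dissolved compounds for 24 hr. Activation was read as luciferase luminescence.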

[20] = target: Nuclear receptor subfamily 1 group I member 2 (Rattus norvegicus) (UniProt Q9R1A7); experiment: Rat pregnane X receptor (rPXR) activation by small molecules, qHTS assay (AID 1346983); conditions: rPXR luciferase reporter cells, One-Glo luminescence, 24 h; max activation: stronger effect = higher value; further: nearly all actives have a fitted effect of over 20% in size
Procedure, shortened: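 Cell-based rPXR activation assay: rPXR cells, 2,000 per well, rested 5hr at 37 C, then exposed to compounds in DMSO for 24 hr at 37 C. Luciferase activity read by One-Glo luminescence after 30 min at room temperature.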

Acetylcholinesterase (Homo sapiens), sequence (P22303 whole entry, looked up): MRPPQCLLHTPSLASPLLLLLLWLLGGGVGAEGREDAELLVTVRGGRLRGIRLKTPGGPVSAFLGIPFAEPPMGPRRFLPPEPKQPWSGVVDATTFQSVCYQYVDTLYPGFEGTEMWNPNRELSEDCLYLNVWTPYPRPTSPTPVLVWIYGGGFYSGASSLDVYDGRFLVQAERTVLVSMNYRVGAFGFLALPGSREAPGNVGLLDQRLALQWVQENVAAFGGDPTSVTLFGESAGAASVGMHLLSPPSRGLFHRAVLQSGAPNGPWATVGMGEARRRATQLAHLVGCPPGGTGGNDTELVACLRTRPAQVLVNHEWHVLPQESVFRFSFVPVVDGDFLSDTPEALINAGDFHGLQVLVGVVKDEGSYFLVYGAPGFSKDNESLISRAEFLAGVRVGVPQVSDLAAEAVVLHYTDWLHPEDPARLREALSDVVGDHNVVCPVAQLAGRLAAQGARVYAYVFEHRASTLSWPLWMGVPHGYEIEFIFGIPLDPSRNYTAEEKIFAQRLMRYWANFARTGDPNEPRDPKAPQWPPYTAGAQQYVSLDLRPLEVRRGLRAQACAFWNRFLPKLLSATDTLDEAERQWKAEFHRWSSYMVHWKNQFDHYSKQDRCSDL
Progesterone receptor (Homo sapiens), sequence (P06401 whole entry, looked up): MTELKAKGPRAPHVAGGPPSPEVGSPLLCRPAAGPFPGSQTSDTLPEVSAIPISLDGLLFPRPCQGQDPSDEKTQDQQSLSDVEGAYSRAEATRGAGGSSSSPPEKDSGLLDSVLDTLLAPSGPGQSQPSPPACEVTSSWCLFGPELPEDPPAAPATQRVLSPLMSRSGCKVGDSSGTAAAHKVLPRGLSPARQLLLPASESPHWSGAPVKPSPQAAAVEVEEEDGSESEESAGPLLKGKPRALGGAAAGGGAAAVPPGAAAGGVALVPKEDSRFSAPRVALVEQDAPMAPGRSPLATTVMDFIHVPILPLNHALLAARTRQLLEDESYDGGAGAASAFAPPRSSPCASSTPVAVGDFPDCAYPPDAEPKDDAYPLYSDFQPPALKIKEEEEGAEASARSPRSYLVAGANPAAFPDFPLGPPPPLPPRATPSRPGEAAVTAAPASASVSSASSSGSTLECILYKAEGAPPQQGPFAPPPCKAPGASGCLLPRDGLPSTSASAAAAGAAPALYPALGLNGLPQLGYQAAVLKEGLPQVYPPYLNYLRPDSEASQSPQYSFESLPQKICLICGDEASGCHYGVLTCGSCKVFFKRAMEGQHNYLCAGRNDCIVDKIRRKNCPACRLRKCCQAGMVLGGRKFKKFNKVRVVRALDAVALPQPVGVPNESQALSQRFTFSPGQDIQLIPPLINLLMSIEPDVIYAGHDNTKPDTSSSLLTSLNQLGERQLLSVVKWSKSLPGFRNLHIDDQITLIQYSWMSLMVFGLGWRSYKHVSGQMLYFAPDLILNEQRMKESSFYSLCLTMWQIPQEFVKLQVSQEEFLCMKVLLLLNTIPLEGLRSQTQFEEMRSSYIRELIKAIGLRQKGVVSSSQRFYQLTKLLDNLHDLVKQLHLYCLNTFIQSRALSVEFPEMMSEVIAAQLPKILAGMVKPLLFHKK
Thyrotropin-releasing hormone receptor (Homo sapiens), sequence (P34981 whole entry, looked up): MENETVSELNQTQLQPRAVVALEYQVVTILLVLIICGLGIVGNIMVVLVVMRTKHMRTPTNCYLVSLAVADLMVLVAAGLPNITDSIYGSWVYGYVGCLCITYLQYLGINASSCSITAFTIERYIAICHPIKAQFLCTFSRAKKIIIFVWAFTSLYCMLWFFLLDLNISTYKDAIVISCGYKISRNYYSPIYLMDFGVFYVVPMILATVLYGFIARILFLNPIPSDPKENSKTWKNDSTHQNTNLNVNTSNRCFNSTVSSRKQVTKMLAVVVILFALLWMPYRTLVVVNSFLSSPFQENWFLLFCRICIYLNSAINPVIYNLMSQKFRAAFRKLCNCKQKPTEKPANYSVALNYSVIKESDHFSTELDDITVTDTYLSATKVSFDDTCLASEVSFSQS
Nuclear receptor subfamily 1 group I member 2 (Homo sapiens), sequence (O75469 whole entry, looked up): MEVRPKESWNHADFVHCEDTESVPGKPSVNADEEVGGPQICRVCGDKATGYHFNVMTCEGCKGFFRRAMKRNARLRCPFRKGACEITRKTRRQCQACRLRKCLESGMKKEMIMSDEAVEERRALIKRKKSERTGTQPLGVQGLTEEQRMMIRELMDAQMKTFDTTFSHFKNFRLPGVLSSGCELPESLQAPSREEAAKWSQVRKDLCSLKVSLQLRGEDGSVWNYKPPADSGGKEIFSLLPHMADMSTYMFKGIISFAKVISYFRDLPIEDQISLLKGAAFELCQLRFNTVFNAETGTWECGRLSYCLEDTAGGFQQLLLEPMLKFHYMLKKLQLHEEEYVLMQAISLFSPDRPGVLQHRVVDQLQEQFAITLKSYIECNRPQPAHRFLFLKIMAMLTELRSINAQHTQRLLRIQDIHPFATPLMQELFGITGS
Nuclear receptor subfamily 1 group I member 2 (Rattus norvegicus), sequence (Q9R1A7 whole entry, looked up): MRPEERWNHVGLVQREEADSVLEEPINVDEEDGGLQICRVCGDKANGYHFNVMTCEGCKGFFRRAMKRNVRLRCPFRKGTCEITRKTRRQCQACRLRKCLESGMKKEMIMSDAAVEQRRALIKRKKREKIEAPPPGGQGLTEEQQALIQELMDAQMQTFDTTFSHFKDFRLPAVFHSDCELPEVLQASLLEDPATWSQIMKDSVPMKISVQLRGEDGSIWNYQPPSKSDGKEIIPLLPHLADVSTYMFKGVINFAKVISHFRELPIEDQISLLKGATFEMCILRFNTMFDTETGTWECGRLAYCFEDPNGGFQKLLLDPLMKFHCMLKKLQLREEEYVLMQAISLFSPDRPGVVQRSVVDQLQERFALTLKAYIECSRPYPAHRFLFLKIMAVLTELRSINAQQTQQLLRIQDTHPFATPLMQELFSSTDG

Row | Compound | Potency [1] | Potency [2] | Potency [3] | Potency [4] | Potency [5] | Potency [6] | Potency [7] | outcome [8] | Potency [9] | Potency [10] | Potency [11] | Potency [12] | Potency [13] | Potency [14] | Potency [15] | Potency [16] | Potency [17] | Potency [18] | Potency [19] | max activation [20]
1 | CC(C)(C)c1ccc(OP(=O)(Oc2ccccc2)Oc2ccccc2)cc1 | inactive | inactive | 21.8 µM (active) | inactive | inactive | inactive | inactive | inactive | inactive | inactive | inactive | inactive | 13.8 µM (active) | 31900 nM (active) | – | – | – | – | – | –
2 | c1ccc(N=NNc2ccccc2)cc1 | 28.3 µM (active) and 27.3 µM (active) | inactive | 56.4 µM (active) and 48.6 µM (active) | inactive | inactive | inactive | inactive | inactive | inactive | – | inactive | 28300 nM (active) | 31.7 µM (active) and 30.6 µM (active) | inactive | 56.4 µM (active) | – | – | – | – | –
3 | C=Cc1cccc(CCl)c1 | inactive | inactive | inactive | inactive | inactive | inactive | inactive | inactive | inactive | inactive | inactive | – | inactive | inactive | inactive | – | – | – | – | –
4 | CCOP(=O)(OCC)Oc1cc(C)nc(C(C)C)n1 | inactive | inactive | inactive | inactive | inactive | – | inactive | inactive | inactive | – | inactive | inactive | inactive | 142 nM (active) | inactive | inactive | inactive | – | – | –
5 | CC[N+]1(CC)CCC(OC(=O)C(O)(c2ccccc2)c2ccccc2)C1 (configuration not stated) | inactive | inactive | inactive | inactive | – | inactive | inactive | inactive | inactive | inactive | inactive | inactive | inactive | inactive | inactive | – | – | – | – | –
6 | CC(C)N(C(=O)SC/C(Cl)=C/Cl)C(C)C | inactive | inactive | inactive | inactive | inactive | inactive | inactive | inactive | – | inactive | inactive | inactive | – | inactive | inactive | – | inactive | – | – | –
7 | O=C(CCCCl)c1ccc(F)cc1 | inactive | inactive | inactive | inactive | inactive | inactive | inactive | inactive | – | inactive | inactive | – | inactive | inactive | inactive | – | inactive | – | – | –
8 | Clc1ccc(C(c2ccc(Cl)cc2)C(Cl)Cl)cc1 | inactive | inactive | 7.82 µM (active) | inactive | – | inactive | – | inactive | – | inactive | – | – | 19.6 µM (active) | inactive | – | – | – | – | – | –
9 | O=NN(CCO)CCO | inactive | inactive | inactive | inactive | inactive | inactive | inactive | inactive | – | inactive | inactive | inactive | inactive | inactive | inactive | – | – | – | – | –
10 | CCN(CC)C(=S)S | inactive | inactive | 49 µM (active) and 6.82 µM (active) and 13.7 µM (active) | 61.6 µM (active) and 7.65 µM (active) and 17.2 µM (active) | 17.1 µM (active) and inactive | inactive | inactive | inactive | – | inactive and 27.1 µM (active) | inactive | inactive | 27.1 µM (active) and 61.1 µM (active) | inactive | 13.8 µM (active) and 7.65 µM (active) and 27.3 µM (active) | – | 28.2 µM (active) and inactive | inactive | inactive | –
11 | CC(=O)[O][Sn]([c]1ccccc1)([c]1ccccc1)[c]1ccccc1 | 8.63 µM (active) | inactive | 0.0486 µM (active) | 273 nM (active) | 433 nM (active) | 1950 nM (active) | 1740 nM (active) | – | 4900 nM (active) | – | 122 nM (active) | 2730 nM (active) | 0.243 µM (active) | inactive | 0.154 µM (active) | 2690 nM (active) | – | – | – | –
12 | CCc1cccc(C)c1N(C(=O)CCl)[C@@H](C)COC | inactive | inactive | – | inactive | inactive | inactive | inactive | inactive | inactive | inactive | – | – | 7.7 µM (active) | inactive | – | inactive | inactive | – | – | –
13 | C[N+]1(C)[C@@H]2CC[C@H]1CC(OC(=O)C(CO)c1ccccc1)C2 (some centres not stated) | inactive | inactive | inactive | – | inactive | inactive | inactive | inactive | – | inactive | – | inactive | inactive | inactive | inactive | – | inactive | inactive | inactive | 5.17% (inactive) and -0.275% (inactive)
